Results published in PubChem BioAssay (NCI).
Where “and” joins values, the source holds several entries; their conditions need not be identical. Equal values may be shown once. About 79,000 compounds went through this panel and 15% of them were active in at least one assay; those are over-represented in the sample as a whole. Calls of active or inactive are those of the source. No stated cut-off is given here; in the data, active means growth inhibition above about 70%; inactive means the rest.

How the values were obtained:
[1] = NCI Yeast Anticancer Drug Screen. Data for the rad50 strain (AID 155);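 further: 0% = growth of vehicle-only cultures of the same strain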; settings: S. cerevisiae rad50 strain growth inhibition; at 50.0 µM; active compounds read high
Summary of the method: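 Relative growth inhibition (compound vs vehicle) was measured in yeast with a defined repair-gene alteration.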

[2] = NCI Yeast Anticancer Drug Screen. Data for the mec2-1 strain (AID 157); settings: S. cerevisiae mec2-1 strain, at 50.0 µM, active compounds read high
Summary of the method: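 mec2-1 yeast strain, carrying an alteration in DNA damage repair or cell cycle control, was exposed to compounds; growth inhibition was measured relative to vehicle-treated controls.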

[3] = NCI Yeast Anticancer Drug Screen. Data for the sgs1 mgt1 strain (AID 161);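 further: 0% = growth of cultures given vehicle only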; settings: S. cerevisiae sgs1 mgt1 strain, at 50.0 µM, active compounds read high
Summary of the method: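 Percent growth inhibition was derived by comparing compound-exposed mutant yeast with vehicle-exposed cultures. The strain carries alterations in DNA damage repair.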

[4] = NCI Yeast Anticancer Drug Screen. Data for the cln2 rad14 strain (AID 165);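 further: 0% = growth equal to vehicle treated cultures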; settings: S. cerevisiae cln2 rad14 strain, at 50.0 µM, active compounds read high
Summary of the method: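 Yeast carrying cln2 and rad14 alterations (cell cycle control and DNA damage repair) were exposed to compounds. Growth inhibition was measured against vehicle-treated controls.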

[5] = NCI Yeast Anticancer Drug Screen. Data for the bub3 strain (AID 167); settings: S. cerevisiae bub3 mutant strain, at 50.0 µM, active compounds read high
Summary of the method: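 Screening used yeast with an engineered genetic alteration affecting cell cycle control. Compound-exposed cultures were compared with vehicle cultures, and reduced growth was taken as inhibition.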

[6] = NCI Yeast Anticancer Drug Screen. Data for the mlh1 rad18 strain (AID 175); settings: S. cerevisiae mlh1 rad18 strain growth inhibition; at 50.0 µM; active compounds read high
Summary of the method: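 Growth inhibition of the yeast strain was measured after compound exposure and expressed relative to vehicle-treated controls. The strain carries defined defects in DNA damage repair.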

Measured: growth inhibition

Cn1c(=O)n(C)c(=O)n(C)c1=O
inactive: [1] 3.8% | [2] 6.65% | [3] -5.2% | [4] -1.55% | [5] 14.6% | [6] -12.6%

CCN1CCC(O)(c2ccccc2)C(C(=O)c2ccccc2)C1 (centres undefined)
inactive: [1] 5.15% | [2] -17.1% | [3] 5.3% | [4] 20.7% | [5] -10.9% | [6] 16.4%

Clc1ccc(Br)cc1
inactive: [1] 4.25% | [2] -1.55% | [3] -5.75% | [4] -7.95% | [5] 0.45% | [6] -1.35%

Cc1c(O)c(O)c(C)c(CCN)c1O
inactive: [1] 15.4% | [2] 19.8% | [3] 22.1% | [4] -26.8% | [5] 25.1% | [6] 27.9%

O=c1c(O)c(-c2ccccc2)oc2ccccc12.[Zn+2]
inactive: [1] -6.95% | [2] 7.25% | [3] 20.2% | [4] -41% | [5] 24.9% | [6] 27.6%

Cc1ccccc1N
inactive: [1] 4.1% | [2] -14.4% | [3] -1.15% | [4] -1.7% | [5] -1.55% | [6] 4.4%

CC(=O)Nc1nccs1.CC(=O)Nc1nccs1.[Cl][Pt][Cl]
inactive: [1] 9% | [2] 5.25% | [3] 8.8% | [4] -1.55% | [5] -1.45% | [6] 5.1%

CN1C2CCCC1CC(=O)C2
inactive: [1] -10.3% | [2] -3.55% | [3] -19.4% | [4] -22.4% | [5] -3.55% | [6] -10.8%

[O-][n+]1c2ccccc2nn1-c1ccc(N(CCCl)CCCl)cc1
inactive: [1] 7.2% | [2] 0.35% | [3] -2.05% | [4] -6.95% | [5] -16.9% | [6] -22.1%

C/C=C1/CC(C)C(C)(O)C(=O)OCC2CCN3CCC(OC1=O)C23 (centres undefined)
inactive: [1] 13.5% | [2] -1.75% | [3] 6.8% | [4] 8.05% | [5] 23.1% | [6] 18.4%

CCOP(=S)(N/N=C/c1ccc(C)s1)OCC
inactive: [1] -19.3% | [2] -27.2% | [3] 5.45% | [4] -12.3% | [5] 7.65% | [6] -30.8%

CS(=O)(=O)Cl
inactive: [1] 7.65% | [2] -26.9% | [3] 16.4% | [4] 13.1% | [5] -4.85% | [6] 0%

C[C@]12CCNC(=O)C=C1CC[C@@H]1C2CC[C@@]2(C)C1CC[C@@H]2OC(=O)COc1ccc(N(CCCl)CCCl)cc1 (some centres undefined)
inactive: [1] 24.4% | [2] 25.1% | [3] 21.6% | [4] 60% | [5] 35.8% | [6] -26.1%

O=NN1CCOCC1
inactive: [1] -36.5% | [2] 11.1% | [3] 14.8% | [4] -15.7% | [5] -1.6% | [6] 31.1%

O=C(O)CCC(=O)O
inactive: [1] -8.1% and 5.7% | [2] -16.6% and -2.05% | [3] -22.3% and -6.35% | [4] -41.9% and 13.8% | [5] -28% and -2.05% | [6] -13.1% and 11.2%

CC(=O)N[C@@H](C[S-])C(=O)O.O=[N+]([O-])O.[Ag+]
inactive: [1] -1.95% | [2] 0.95% | [3] 53.8% | [4] 25.1% | [5] 19.9% | [6] 21.1%

O=[N+]([O-])c1ccccc1-c1ccccc1
inactive: [1] 24.3% | [2] -27.8% | [3] 7.05% | [4] 13.2% | [5] -21.8% | [6] 2.25%

CC(=O)O[C@H]1CCC2[C@@H]3CC[C@]4(C)CC(=O)C=C[C@]4(C)C3CC[C@@]21C (some centres undefined)
active: [1] 84.7% | [2] 90.5% | [3] 88% | [4] 85.1% | [5] 87.1% | [6] 89.3%

O=S1(=O)N2CN3CCN(C2)CN1C3
inactive: [1] 36.5% | [2] 40.4% | [3] 31.4% | [4] -25.3% | [5] 12.1% | [6] 34%

CC1(C)C=C(NC(=O)N2CC2)C(C)(C)N1O
inactive: [1] 12.7% | [2] 11.3% | [3] -2% | [4] 9.75% | [5] 34.8% | [6] 1.45%

C[N+]1([O-])[C@H]2CC(OC(=O)[C@H](CO)c3ccccc3)C[C@H]1[C@H]1O[C@H]12 (some centres undefined)
inactive: [1] -9.75% | [2] -3.35% | [3] -14.9% | [4] -26.5% | [5] -34.2% | [6] -10.1%

CC(COC(=O)NCc1ccccc1)OC(N)=O (centres undefined)
inactive: [1] -1.05% | [2] -14.8% | [3] 13.1% | [4] -10.3% | [5] 1.15% | [6] -11.4%

O=[As](O)(O)Cc1cccc(F)c1
inactive: [1] -3.8% | [2] -7.8% | [3] -6.65% | [4] -46.5% | [5] 2.1% | [6] -8.35%

O=C(NCCN1CCOCC1)C1(O)N=C(c2ccccc2)c2ccsc2-n2cccc21 (centres undefined)
inactive: [1] 51.3% | [2] 30.3% | [3] 64.2% | [4] -6.05% | [5] 27.6% | [6] 36.5%

Cc1ccc(OP(=O)(Oc2ccc(C)c(C)c2)Oc2ccc(C)c(C)c2)cc1C
inactive: [1] -3.7% | [2] -8.55% | [3] -9.15% | [4] -8.95% | [5] 5.2% | [6] -17%

COP1(=O)Oc2ccccc2C(=O)C(C(F)(F)F)(C(F)(F)F)O1 (centres undefined)
inactive: [1] -16.9% | [2] -1.6% | [3] -15.8% | [4] 5.05% | [5] -20.2% | [6] -34.1%

O=C(NCP(=O)(O)O)c1cccnc1
inactive: [1] -10.7% and -6.8% | [2] -29.5% and -10.8% | [3] -4.9% and 6.8% | [4] -37.6% and -25.1% | [5] -32.8% and -6.75% | [6] 2.85% and -10.2%

Cn1cnc([N+](=O)[O-])c1C(=O)O
inactive: [1] 7.9% | [2] 25.1% | [3] 20.4% | [4] -13.2% | [5] -17.9% | [6] 6.55%

CC(=O)OC1CCC2(C)C(=CC=C3C4CCC(=O)C4(C)CCC32)C1 (centres undefined)
inactive: [1] 5.85% and 8.55% | [2] 44.6% and 36.8% | [3] -5.15% and 3.5% | [4] 3% and 2.9% | [5] 35.1% and 34.3% | [6] 22.5% and 10.2%

O=NNc1ccc(Br)cn1
inactive: [1] -2.7% | [2] -6.25% | [3] 5.7% | [4] -0.85% | [5] -0.35% | [6] 4.2%

CC1=C(O)C(=O)[C@@H]2O[C@@H]2C1=O
inactive: [1] 42% | [2] 29.6% | [3] 43.8% | [4] 14% | [5] 31.3% | [6] -35.4%

CCC[As](=O)(O)CC(C)C
inactive: [1] 3.2% | [2] -2.8% | [3] -4.9% | [4] 13.2% | [5] -0.4% | [6] -3.75%

O=C(O)c1cc(Cc2ccc(O)c(C(=O)O)c2)ccc1O
inactive: [1] -24.2% and -8.25% | [2] 3.15% and -18.5% | [3] -18.3% and 8.2% | [4] -0.5% and -39.9% | [5] -13.4% and 33.9% | [6] -23.9% and -10.8%

COC(=O)C(C)NP(=O)(N1CC1)N1CC1 (centres undefined)
inactive: [1] 1.5% | [2] -2.25% | [3] -5.05% | [4] -10.2% | [5] -7.85% | [6] -14.3%

COC(=O)c1cccc(S(=O)(=O)F)c1
inactive: [1] -9.85% | [2] -5.05% | [3] -15.7% | [4] -13.4% | [5] 20.1% | [6] -28.4%

O=C(COc1ccc(Cl)c(Cl)c1)Nc1ccc[n+](Cc2ccc(Cl)c(S(=O)(=O)F)c2)c1
active: [1] 98.2% | [2] 90.7% | [3] 95.3% | [4] 79.3% | [5] 78.2% | [6] 98.5%

CC1(C)OC2(C)CCC1C(O)C2N1CCCCC1 (centres undefined)
inactive: [1] -29.6% | [2] -4.15% | [3] -13.4% | [4] 0.75% | [5] -1% | [6] -8.6%

O=[As](O)(c1cccc(Cl)c1)C1CCCCC1O (centres undefined)
inactive: [1] 1.05% | [2] -0.35% | [3] 5.3% | [4] -1.95% | [5] 25.2% | [6] 34.4%

O=C1NC(=O)C(Br)C(=O)N1 (tested in a mixture with another compound)
inactive: [1] -8.5% | [2] 8.95% | [3] 0.5% | [4] -19.6% | [5] -1.95% | [6] -0.3%
